Reference: paper PMC7862700, “An all-to-all approach to the identification of sequence-specific readers for epigenetic DNA modifications on cytosine”

Legend:
Assay in all cases: DAPPL (digital affinity profiling via proximity ligation, sequencing); 10 mM Tris-HCl pH 7.5, 50 mM NaCl, 1 mM DTT, 4% glycerol, room temperature, 30 min; GST-TFs on glutathione beads, 16-mer random dsDNA library, 0.1% formaldehyde crosslink after washing; high values mean tight binding
FLI1 = biological target: T1, FLI1 (Homo sapiens, UniProt Q01543 1-452); settings: protein: recombinant; tags: N-terminal GST; dsDNA, one strand shown
T1 sequence: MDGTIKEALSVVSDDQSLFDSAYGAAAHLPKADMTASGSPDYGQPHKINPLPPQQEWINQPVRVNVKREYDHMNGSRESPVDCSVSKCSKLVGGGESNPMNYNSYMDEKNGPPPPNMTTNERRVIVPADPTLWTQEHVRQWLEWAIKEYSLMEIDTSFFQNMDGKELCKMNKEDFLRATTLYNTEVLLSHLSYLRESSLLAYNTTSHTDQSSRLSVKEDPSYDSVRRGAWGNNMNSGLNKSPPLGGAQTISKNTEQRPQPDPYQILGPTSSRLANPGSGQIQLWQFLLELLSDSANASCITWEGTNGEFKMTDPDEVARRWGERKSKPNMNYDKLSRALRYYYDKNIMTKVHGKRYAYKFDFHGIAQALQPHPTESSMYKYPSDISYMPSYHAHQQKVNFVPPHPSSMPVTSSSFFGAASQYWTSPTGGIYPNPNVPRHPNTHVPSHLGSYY
Method in brief: (§1)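 Pools of DNA-barcoded human transcription factors, expressed in yeast as GST fusions on glutathione beads and combined with a tag-only sample, were incubated with 200 nmole of a 16-mer random double-stranded DNA library. Incubation took 30 min at room temperature in Tris/NaCl/DTT/glycerol buffer and was followed by washing, 0.1% formaldehyde crosslinking, proximity ligation (BsaI/T4 ligase, 1 h, 37 °C), PCR amplification and sequencing on an Illumina NextSeq500. Binding signal is the ratio of a hexamer's read frequency for a factor to its frequency for the tag-only sample.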

ELK1 = biological target: T2, ELK1 (Homo sapiens, UniProt P19419 1-428); settings: protein: recombinant; tags: N-terminal GST; dsDNA, one strand shown
T2 sequence: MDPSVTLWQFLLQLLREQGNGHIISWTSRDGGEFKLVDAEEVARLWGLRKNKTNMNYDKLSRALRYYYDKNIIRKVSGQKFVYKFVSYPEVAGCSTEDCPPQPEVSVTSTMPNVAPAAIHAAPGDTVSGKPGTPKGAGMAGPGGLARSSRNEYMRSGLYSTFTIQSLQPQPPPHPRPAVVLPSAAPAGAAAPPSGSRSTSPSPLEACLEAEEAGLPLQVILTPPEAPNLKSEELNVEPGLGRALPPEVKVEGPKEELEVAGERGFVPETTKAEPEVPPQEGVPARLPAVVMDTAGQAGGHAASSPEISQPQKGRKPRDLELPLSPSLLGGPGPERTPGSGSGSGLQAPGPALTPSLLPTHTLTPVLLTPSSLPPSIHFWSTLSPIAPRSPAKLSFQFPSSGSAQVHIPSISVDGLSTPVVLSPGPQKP
Method in brief: as §1

GABPA = biological target: T3, GABPA (Homo sapiens, UniProt Q06546 1-454); settings: protein: recombinant; tags: N-terminal GST; dsDNA, one strand shown
T3 sequence: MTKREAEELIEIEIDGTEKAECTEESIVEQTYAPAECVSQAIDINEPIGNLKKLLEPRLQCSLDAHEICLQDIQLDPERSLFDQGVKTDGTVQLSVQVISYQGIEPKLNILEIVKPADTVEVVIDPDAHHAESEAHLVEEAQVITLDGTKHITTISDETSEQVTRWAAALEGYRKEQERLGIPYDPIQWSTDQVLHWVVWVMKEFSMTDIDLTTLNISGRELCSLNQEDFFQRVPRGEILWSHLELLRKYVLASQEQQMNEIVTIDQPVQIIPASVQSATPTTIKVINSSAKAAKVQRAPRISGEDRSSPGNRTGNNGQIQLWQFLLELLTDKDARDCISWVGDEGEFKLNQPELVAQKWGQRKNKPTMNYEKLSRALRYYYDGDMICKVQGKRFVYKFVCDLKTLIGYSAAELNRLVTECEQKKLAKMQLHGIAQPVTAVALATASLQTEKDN
Method in brief: as §1

ERG = biological target: T4, ERG (Homo sapiens, UniProt P11308 1-479); settings: protein: recombinant; tags: N-terminal GST; dsDNA, one strand shown
T4 sequence: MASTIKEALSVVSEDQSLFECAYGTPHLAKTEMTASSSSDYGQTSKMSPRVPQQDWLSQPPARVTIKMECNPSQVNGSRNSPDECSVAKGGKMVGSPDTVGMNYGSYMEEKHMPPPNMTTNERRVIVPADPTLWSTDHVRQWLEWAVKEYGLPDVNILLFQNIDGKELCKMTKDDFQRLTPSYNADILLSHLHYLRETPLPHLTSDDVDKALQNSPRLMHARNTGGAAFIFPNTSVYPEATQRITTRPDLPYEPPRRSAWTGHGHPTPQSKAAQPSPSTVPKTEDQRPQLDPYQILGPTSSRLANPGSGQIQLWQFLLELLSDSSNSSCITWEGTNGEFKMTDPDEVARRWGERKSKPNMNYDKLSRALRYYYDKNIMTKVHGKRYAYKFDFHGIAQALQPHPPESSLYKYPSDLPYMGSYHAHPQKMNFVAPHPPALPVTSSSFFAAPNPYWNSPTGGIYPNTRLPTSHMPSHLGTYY
Method in brief: as §1

ELF1 = ELF1 (Homo sapiens, UniProt P32519 1-619); settings: protein: recombinant; tags: N-terminal GST; dsDNA, one strand shown
Method in brief: as §1

EHF = biological target: T5, EHF (Homo sapiens, UniProt Q9NZC4 1-300); settings: protein: recombinant; tags: N-terminal GST; dsDNA, one strand shown
T5 sequence: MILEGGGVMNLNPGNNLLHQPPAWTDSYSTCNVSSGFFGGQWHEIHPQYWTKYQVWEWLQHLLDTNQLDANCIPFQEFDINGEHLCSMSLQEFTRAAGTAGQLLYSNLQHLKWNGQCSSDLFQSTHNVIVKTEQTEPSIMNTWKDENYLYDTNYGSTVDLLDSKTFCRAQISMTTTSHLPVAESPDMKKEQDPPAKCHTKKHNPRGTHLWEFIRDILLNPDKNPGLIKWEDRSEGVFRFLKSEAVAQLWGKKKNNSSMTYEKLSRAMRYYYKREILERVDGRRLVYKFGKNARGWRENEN
Method in brief: as §1

SPI1 = SPI1 (Homo sapiens, UniProt P17947 1-270); settings: protein: recombinant; tags: N-terminal GST; dsDNA, one strand shown
Method in brief: as §1

SPIB = SPIB (Homo sapiens, UniProt Q01892 1-262); settings: protein: recombinant; tags: N-terminal GST; dsDNA, one strand shown
Method in brief: as §1

ELK3 = biological target: T6, ELK3 (Homo sapiens, UniProt P41970 1-407); settings: protein: recombinant; tags: N-terminal GST; dsDNA, one strand shown
T6 sequence: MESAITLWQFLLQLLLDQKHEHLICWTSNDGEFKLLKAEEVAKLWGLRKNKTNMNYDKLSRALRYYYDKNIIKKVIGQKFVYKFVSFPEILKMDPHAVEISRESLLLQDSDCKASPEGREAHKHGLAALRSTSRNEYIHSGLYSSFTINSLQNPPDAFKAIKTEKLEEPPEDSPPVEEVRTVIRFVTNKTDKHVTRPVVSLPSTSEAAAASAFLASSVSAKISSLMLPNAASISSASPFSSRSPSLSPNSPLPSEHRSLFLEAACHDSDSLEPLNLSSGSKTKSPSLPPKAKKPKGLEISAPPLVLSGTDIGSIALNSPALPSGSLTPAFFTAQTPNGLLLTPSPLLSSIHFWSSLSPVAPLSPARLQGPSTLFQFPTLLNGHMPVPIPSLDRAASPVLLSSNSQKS
Method in brief: as §1

FEV = biological target: T7, FEV (Homo sapiens, UniProt Q99581 1-238); settings: protein: recombinant; tags: N-terminal GST; dsDNA, one strand shown
T7 sequence: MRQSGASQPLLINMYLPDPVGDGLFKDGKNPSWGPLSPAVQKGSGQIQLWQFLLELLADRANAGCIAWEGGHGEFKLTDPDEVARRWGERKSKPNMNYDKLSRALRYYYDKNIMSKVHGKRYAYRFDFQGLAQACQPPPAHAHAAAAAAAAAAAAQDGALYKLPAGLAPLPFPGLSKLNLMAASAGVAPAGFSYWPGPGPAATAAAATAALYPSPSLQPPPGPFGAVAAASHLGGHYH
Method in brief: as §1

ETV5 = ETV5 (Homo sapiens, UniProt P41161 1-510); settings: protein: recombinant; tags: N-terminal GST; dsDNA, one strand shown
Method in brief: as §1

HSF1 = HSF1 (Homo sapiens, UniProt Q00613 1-529); settings: protein: recombinant; tags: N-terminal GST; chain copies: 3; dsDNA, one strand shown
Method in brief: as §1

SPIC = biological target: T8, SPIC (Homo sapiens, UniProt Q8N5J4 1-248); settings: protein: recombinant; tags: N-terminal GST; dsDNA, one strand shown
T8 sequence: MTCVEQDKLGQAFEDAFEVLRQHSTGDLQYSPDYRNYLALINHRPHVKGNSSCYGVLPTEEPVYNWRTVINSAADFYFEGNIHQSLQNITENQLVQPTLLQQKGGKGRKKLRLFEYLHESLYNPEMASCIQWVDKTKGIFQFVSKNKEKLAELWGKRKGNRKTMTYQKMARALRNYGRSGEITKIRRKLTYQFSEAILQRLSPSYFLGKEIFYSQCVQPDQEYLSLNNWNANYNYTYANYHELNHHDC
Method in brief: as §1

ELF4 = ELF4 (Homo sapiens, UniProt Q99607 1-663); settings: protein: recombinant; tags: N-terminal GST; dsDNA, one strand shown
Method in brief: as §1

ELK4 = biological target: T9, ELK4 (Homo sapiens, UniProt P28324-2 1-405); settings: protein: recombinant; tags: N-terminal GST; dsDNA, one strand shown
T9 sequence: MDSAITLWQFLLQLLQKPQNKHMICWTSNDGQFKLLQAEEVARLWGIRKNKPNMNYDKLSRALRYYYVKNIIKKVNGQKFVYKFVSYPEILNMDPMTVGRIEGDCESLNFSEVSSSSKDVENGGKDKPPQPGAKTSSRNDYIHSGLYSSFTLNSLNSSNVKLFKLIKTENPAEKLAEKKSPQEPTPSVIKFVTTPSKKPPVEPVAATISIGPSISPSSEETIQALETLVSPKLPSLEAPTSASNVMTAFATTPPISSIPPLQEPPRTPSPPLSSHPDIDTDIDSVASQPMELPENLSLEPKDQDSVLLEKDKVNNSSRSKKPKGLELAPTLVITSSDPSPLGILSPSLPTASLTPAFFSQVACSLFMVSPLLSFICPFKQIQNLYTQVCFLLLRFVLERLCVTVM
Method in brief: as §1

ETV2 = biological target: T10, ETV2 (Homo sapiens, UniProt O00321 1-342); settings: protein: recombinant; tags: N-terminal GST; dsDNA, one strand shown
T10 sequence: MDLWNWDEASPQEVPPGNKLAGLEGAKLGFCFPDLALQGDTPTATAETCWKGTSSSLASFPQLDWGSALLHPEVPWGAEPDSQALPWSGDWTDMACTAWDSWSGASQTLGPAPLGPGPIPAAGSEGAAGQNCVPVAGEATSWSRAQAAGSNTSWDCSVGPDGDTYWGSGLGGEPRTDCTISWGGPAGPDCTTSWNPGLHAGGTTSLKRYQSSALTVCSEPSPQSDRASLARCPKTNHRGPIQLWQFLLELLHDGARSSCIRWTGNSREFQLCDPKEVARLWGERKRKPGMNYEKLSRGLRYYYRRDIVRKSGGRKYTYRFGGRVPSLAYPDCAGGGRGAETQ
Method in brief: as §1

ELF3 = biological target: T11, ELF3 (Homo sapiens, UniProt P78545 1-371); settings: protein: recombinant; tags: N-terminal GST; dsDNA, one strand shown
T11 sequence: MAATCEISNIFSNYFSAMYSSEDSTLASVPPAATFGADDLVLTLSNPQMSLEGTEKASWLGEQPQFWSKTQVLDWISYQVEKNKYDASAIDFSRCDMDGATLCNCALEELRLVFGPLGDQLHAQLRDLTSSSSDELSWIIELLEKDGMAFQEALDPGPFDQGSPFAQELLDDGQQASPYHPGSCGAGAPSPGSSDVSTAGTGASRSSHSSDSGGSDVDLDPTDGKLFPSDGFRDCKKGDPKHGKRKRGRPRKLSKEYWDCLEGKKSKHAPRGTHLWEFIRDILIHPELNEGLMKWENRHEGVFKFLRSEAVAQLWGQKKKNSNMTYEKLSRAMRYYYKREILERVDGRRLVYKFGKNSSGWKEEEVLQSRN
Method in brief: as §1

CRX = CRX (Homo sapiens, UniProt O43186 1-299); settings: protein: recombinant; tags: N-terminal GST; dsDNA, one strand shown
Method in brief: as §1

ETV1 = ETV1 (Homo sapiens, UniProt P50549 1-477); settings: protein: recombinant; tags: N-terminal GST; dsDNA, one strand shown
Method in brief: as §1

HSF1, sequence (Q00613 whole entry): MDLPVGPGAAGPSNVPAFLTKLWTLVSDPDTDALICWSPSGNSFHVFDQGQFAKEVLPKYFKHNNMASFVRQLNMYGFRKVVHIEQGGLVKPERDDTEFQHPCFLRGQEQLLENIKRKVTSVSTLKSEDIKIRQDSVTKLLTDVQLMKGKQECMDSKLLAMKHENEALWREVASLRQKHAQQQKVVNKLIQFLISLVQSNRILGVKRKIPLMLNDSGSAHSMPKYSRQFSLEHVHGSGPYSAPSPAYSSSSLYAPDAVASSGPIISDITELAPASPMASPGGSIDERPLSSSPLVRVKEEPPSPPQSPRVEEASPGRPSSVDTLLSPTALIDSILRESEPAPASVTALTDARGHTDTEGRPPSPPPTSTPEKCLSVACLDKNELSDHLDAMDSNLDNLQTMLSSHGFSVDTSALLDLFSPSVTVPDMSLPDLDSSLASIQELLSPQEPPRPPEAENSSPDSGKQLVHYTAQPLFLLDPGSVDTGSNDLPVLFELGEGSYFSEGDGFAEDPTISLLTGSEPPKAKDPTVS
ELF1, sequence (P32519 whole entry): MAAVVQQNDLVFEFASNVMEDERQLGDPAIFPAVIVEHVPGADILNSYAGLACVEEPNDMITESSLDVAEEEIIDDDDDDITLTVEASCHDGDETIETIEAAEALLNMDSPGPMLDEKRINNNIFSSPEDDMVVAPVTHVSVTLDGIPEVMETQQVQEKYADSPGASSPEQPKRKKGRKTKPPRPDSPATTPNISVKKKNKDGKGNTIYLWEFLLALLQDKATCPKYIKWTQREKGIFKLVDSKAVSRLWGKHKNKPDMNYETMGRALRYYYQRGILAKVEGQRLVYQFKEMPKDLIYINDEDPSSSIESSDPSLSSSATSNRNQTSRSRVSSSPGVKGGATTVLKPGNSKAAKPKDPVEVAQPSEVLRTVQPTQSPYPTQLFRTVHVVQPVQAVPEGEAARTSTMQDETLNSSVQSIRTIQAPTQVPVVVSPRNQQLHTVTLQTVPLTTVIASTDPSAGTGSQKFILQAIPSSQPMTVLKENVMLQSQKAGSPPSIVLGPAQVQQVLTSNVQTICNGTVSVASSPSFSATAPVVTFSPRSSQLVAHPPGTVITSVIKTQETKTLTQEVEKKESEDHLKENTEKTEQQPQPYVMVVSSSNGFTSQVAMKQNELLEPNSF
ETV1, sequence (P50549 whole entry): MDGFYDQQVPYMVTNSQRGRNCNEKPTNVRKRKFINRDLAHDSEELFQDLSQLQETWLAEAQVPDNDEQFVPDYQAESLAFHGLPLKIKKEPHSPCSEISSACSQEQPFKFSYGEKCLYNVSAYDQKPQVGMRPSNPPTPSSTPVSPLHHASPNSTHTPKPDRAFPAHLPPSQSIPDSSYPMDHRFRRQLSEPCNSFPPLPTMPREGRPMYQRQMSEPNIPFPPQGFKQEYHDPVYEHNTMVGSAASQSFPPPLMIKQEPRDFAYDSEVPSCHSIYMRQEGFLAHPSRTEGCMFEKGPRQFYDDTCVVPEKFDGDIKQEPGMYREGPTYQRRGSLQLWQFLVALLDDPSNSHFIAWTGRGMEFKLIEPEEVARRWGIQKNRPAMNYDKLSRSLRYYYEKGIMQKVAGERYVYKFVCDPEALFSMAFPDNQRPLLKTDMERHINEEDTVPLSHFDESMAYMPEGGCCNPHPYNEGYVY
SPIB, sequence (Q01892 whole entry): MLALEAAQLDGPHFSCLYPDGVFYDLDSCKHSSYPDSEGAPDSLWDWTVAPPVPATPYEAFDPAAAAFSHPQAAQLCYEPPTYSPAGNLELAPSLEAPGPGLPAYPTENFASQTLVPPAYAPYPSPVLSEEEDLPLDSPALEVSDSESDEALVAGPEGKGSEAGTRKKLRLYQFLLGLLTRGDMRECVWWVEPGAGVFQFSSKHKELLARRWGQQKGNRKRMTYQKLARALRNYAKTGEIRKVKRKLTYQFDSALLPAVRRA
CRX, sequence (O43186 whole entry): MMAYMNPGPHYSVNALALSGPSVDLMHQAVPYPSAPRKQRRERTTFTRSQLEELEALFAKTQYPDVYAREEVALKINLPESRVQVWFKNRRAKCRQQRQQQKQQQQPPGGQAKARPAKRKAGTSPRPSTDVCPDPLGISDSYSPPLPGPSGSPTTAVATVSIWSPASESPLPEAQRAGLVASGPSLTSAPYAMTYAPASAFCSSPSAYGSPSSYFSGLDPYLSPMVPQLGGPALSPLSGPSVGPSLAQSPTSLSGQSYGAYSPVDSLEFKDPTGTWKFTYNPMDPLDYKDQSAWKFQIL
ETV5, sequence (P41161 whole entry): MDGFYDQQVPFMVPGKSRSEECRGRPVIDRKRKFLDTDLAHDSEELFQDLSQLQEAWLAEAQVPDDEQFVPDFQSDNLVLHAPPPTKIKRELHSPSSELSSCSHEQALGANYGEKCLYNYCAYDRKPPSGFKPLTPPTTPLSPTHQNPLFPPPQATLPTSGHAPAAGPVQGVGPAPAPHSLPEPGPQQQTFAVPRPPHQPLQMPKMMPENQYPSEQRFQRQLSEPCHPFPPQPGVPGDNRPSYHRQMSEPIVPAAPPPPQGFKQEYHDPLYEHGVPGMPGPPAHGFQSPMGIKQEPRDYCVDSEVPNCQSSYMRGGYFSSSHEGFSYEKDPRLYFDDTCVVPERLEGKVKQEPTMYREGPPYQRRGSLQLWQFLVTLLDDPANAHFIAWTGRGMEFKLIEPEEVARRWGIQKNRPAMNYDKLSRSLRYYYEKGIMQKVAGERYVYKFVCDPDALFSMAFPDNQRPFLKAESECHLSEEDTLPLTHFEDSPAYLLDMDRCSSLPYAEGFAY
ELF4, sequence (Q99607 whole entry): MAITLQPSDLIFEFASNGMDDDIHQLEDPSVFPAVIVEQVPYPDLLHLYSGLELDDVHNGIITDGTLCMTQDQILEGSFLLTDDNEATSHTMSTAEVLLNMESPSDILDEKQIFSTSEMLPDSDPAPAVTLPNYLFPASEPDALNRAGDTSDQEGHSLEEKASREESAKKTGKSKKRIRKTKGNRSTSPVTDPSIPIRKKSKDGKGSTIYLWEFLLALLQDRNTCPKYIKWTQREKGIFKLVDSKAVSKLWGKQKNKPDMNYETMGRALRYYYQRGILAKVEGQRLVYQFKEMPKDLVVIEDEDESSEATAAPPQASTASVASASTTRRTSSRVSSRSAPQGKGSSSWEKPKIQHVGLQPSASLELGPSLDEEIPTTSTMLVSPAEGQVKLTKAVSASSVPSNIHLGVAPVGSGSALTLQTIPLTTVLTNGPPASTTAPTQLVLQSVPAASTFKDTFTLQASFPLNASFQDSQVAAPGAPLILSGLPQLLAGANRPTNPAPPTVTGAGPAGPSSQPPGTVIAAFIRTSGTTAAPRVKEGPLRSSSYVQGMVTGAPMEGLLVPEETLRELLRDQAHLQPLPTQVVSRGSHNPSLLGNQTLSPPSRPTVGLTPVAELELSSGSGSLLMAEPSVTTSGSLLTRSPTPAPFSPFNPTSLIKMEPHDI

Sequence: AACGAA
- binding signal (FLI1): 1.07 fold enrichment (6-mer frequency, TF over GST control)
- binding signal (ELK1): 1.14 fold enrichment (6-mer frequency, TF over GST control)
- binding signal (GABPA): 1.15 fold enrichment (6-mer frequency, TF over GST control)
- binding signal (ERG): 1.15 fold enrichment (6-mer frequency, TF over GST control)
- binding signal (ELF1): 1.18 fold enrichment (6-mer frequency, TF over GST control)
- binding signal (EHF): 1.15 fold enrichment (6-mer frequency, TF over GST control)
- binding signal (SPI1): 1.14 fold enrichment (6-mer frequency, TF over GST control)
- binding signal (SPIB): 1.19 fold enrichment (6-mer frequency, TF over GST control)
- binding signal (ELK3): 1.13 fold enrichment (6-mer frequency, TF over GST control)
- binding signal (FEV): 1.15 fold enrichment (6-mer frequency, TF over GST control)
- binding signal (ETV5): 1.22 fold enrichment (6-mer frequency, TF over GST control)
- binding signal (HSF1): 1.33 fold enrichment (6-mer frequency, TF over GST control)
- binding signal (SPIC): 1.2 fold enrichment (6-mer frequency, TF over GST control)
- binding signal (ELF4): 1.1 fold enrichment (6-mer frequency, TF over GST control)
- binding signal (ELK4): 1.13 fold enrichment (6-mer frequency, TF over GST control)
- binding signal (ETV2): 1.11 fold enrichment (6-mer frequency, TF over GST control)
- binding signal (ELF3): 1.19 fold enrichment (6-mer frequency, TF over GST control)
- binding signal (CRX): 1.08 fold enrichment (6-mer frequency, TF over GST control)
- binding signal (ETV1): 1.09 fold enrichment (6-mer frequency, TF over GST control)
